Compound activity deposited in PubChem by National Center for Advancing Translational Sciences (NCATS).
D2 antagonist: HTS Assay for Allosteric Antagonists of the Human D2 Dopamine Receptor: Primary Screen for Antagonists | D(2) dopamine receptor (Homo sapiens), P14416 | HEK293 TREx D2 cells, calcium flux, dopamine EC80 | inhibition, % at 10 µM | 340,000 compounds, 2% hits; in the data active = inhibition above about 30%; inactive = below that, where a call was filed; note: 0% is about no effect
Target sequence (P14416 whole entry, looked up): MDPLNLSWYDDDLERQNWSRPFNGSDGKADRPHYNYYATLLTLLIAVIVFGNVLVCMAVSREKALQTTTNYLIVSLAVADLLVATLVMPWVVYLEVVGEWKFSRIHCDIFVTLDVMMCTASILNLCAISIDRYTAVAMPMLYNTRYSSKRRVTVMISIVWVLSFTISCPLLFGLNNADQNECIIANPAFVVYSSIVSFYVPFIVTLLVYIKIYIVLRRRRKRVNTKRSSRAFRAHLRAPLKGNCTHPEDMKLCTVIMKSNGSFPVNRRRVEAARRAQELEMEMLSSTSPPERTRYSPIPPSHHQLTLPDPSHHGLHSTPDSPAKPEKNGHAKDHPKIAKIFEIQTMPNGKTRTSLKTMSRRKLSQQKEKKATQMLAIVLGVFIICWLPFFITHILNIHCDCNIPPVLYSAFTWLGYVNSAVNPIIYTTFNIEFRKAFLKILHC
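Calcium mobilization kinetics were recorded at 1 s intervals in tetracycline-induced HEK293 T-REx D2 cells, first for 180 s after compound addition and then 180 s after EC80 dopamine.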
D2 ag-1: Beta-Arrestin HTS for Positive Allosteric Modulators of the Human D2 Dopamine Receptor: Agonists; 360,000 compounds, 0.084% hits; D(2) dopamine receptor (Homo sapiens), P14416; DiscoveRx PathHunter D2 beta-arrestin, luminescence, 90 min; 100% = 57 uM dopamine signal; AID 624465, 2012; activation, % (no concentration beside the values); in the data active = activation above about 40%; inconclusive = between about 15% and that limit
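Agonist mode: compounds alone added to overnight-plated D2 PathHunter cells for 90 min at 37 C, with 57 uM final dopamine (EC100) defining full response. Beta-arrestin recruitment detected by chemiluminescent reagent, read after 1 h at ambient temperature.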
D2 ag-2: HTS Assay for Allosteric Agonists of the Human D2 Dopamine Receptor: Primary Screen for Agonists. D(2) dopamine receptor (Homo sapiens), P14416. HEK293 T-REx D2 cells, calcium flux agonist mode. activation, % at 2 µM. 340,000 compounds, 0.53% hits. AID 485358, 2010;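 active = activation over 3 SD above normal in the single-dose calcium agonist read, cut at about 30% in these data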; note: 0% is about no effect
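Agonism is scored from calcium flux in a force-coupled, inducible HEK293 cell line expressing D2, read kinetically for 180 s after compound addition against dopamine controls.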
D2 PAM-1: Beta-Arrestin HTS for Positive Allosteric Modulators of the Human D2 Dopamine Receptor: Potentiators. 360,000 compounds, 0.23% hits. DiscoveRx D2 beta-arrestin cells, luminescence, 90 min; 100% = 57 uM dopamine signal. D(2) dopamine receptor (Homo sapiens), P14416. potentiation, % (test concentration not listed); in the data active = potentiation above about 50%; inconclusive = mostly about 30% to 49%
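PathHunter beta-arrestin assay in DiscoveRx D2 cells. Compounds were added with an EC20 of dopamine (50 nM final) for 90 min at 37 deg C. Luminescence was read 1 h after detection reagent, with 57 uM dopamine as the EC100 control.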
D2 PAM-2: HTS Assay for Positive Allosteric Modulators of the Human D2 Dopamine Receptor: Primary Screen for Potentiators; D(2) dopamine receptor (Homo sapiens), P14416; HEK293 T-REx D2, calcium flux, EC20 dopamine potentiation; potentiation, % at 10 µM; 340,000 compounds, 0.34% hits;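 active = potentiation over 3 SD above the plate norm, cut at about 30% in these data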; note: 0% is about no effect
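Calcium flux readout, no-wash dye, 1 read/s. Inducible HEK293 Trex D2 line, overnight 30 C. Compound alone 180 s (agonist flags), then EC20 dopamine, another 180 s to score potentiation.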
* = called active by the depositor; ? = inconclusive; . = no result shown. Hits are enriched below; roughly 2.4% of the tested compounds scored in any of these assays.

SMILES	D2 antagonist	D2 ag-1	D2 ag-2	D2 PAM-1	D2 PAM-2
CC(C)c1nnc(NC(=O)CCC(=O)Nc2ccc(Cl)cc2)s1	41*	-2	0	-37	-27
O=C(CCC(=O)Nc1ccc(Br)cc1)N/N=C/c1ccccc1F	7	3	0	-6	-1
CC(C)c1nnc(NC(=O)C2CCCN2C(=O)Nc2ccccc2F)s1 (stereo not drawn)	38*	-2	0	-6	-6
O=C(COC(=O)/C=C/c1cccc(F)c1)NC1CC1	.	-2	.	-19	.
COc1ccc(NC(=S)N(CCCN2CCOCC2)C(C)c2cc3cccc(OC)c3o2)cc1 (stereo not drawn)	35*	-1	0	-15	-18
Cc1nc(NS(=O)(=O)c2ccccc2)sc1NC(=O)Nc1ccccc1	55*	?	-1	1	-11
CCOC(=O)c1sc(NC(=O)CSc2n[nH]c(-c3ccc(Cl)cc3Cl)n2)c(C#N)c1C	6	-1	0	-3	31*
COc1ccc(NC(=O)c2c(C)oc3ccc(O)c(CN4CCN(Cc5ccccc5)CC4)c23)cc1	.	.	0	.	-14
CC(C)Nc1nc(Nc2ccc(F)cc2)c2sccc2n1	.	-9	.	-12	.
Cc1ccnn2cc3c(=O)n(C)c(=O)n(C)c3c12	11	.	-2	.	31*
COc1ccc(C(CNC(=O)C(C)Oc2ccc(Br)cc2)N2CCCCC2)cc1 (stereo not drawn)	78*	-5	1	-6	-22
COc1ccc([N+](=O)[O-])cc1NC(=O)C(C)OC(=O)Cn1[nH]c(=O)c2ccccc2c1=O (stereo not drawn)	36*	-6	0	-6	-1
Cc1ccc(NC(=O)CSc2nnc(C)n2C2CC2)cc1S(=O)(=O)N1CCOCC1	1	1	-1	-2	1
CC(C#N)Sc1ccc(S(=O)(=O)N(C)C2CCCCC2)cn1 (stereo not drawn)	0	0	-1	-2	-16
COc1ccc(C/C(N)=N/n2cnnc2)cc1Cl	1	0	1	9	6
CCCN1CCC2(CC1)NC(C(=O)O)Cc1c2[nH]c2ccccc12 (stereo not drawn)	-8	1	1	0	21
Cc1oc(-c2cccs2)nc1CN1CCC(CO)(CCOc2ccccc2)CC1	54*	-4	-1	-29	-8
Cc1ccc(OCc2nc3ccccc3n2CC(C)C)cc1	.	.	-2	.	-18
COc1ccccc1CN(Cc1ccco1)c1cnc(S(C)(=O)=O)nc1C(=O)Nc1cc(C)ccc1C	.	.	3	.	13
COC(=O)c1cc2occc2n1Cc1ccc(Cl)cc1	0	-1	-1	-9	-7
CC1CCC2(CC1)NC(=O)N(CC(=O)Nc1sc3c(c1C(N)=O)CCC3)C2=O (stereo not drawn)	38*	5	1	-8	-1
Cc1nc(N2CCN(S(=O)(=O)c3cccs3)CC2)c2c(-c3ccccc3)c(C)sc2n1	.	-3	.	-6	.
COc1cccc(CC(=O)Nc2sc3c(c2C(N)=O)CCCC3)c1	39*	2	0	-1	-9
O=S(=O)(c1ccc(SCCO)nc1)N1CCCC1	3	0	1	11	49*
CCc1nc(SCC(=O)Nc2cc(C)ccc2OC)c2c(C)c(C)sc2n1	44*	1	0	0	5
O=C(CNC(=O)c1cccs1)NCC(=O)OCc1ccc(F)cc1	3	-2	0	-15	35*
Clc1ccccc1Cn1nnc2c(N3CCCC3)ncnc21	7	1	0	7	5
COc1ccc(C)cc1Nc1n[n+](-c2ccccc2)c(-c2ccc(SC)cc2)s1	-2	-4	1	-11	-14
CC(C)Cc1nnc(NC(=O)CCC(=O)Nc2ccc(Cl)cc2)s1	19	-2	0	-17	-4
Cc1cccc(Cc2cccc(C)c2O)c1O	.	-3	.	-5	.
